Results filed as inconclusive are left out. The source made the active and inactive calls. The call rests on the fitted dose curve; in most records, active means well fitted inhibition curve with a large enough effect; inconclusive means small, poorly fitted or top-dose-only effect; inactive means no such curve, though single readings can be large or run the other way.

Results on 37 molecules are retold here after PubChem BioAssay AID651791 (National Center for Advancing Translational Sciences (NCATS), 2012).
Potency means the concentration at half of the fitted maximal effect.

This assay in a line: InCell qHTS Assay for Inhibitors of the mTORC1 Signaling Pathway in MEF (Tsc2-/-, p53-/-) Cells: Hit Validation.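 Further: phospho-S6 Ser235/236 signal normalized to propidium iodide cell count per well; nearly all actives have a fitted effect of over 75% in size.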 As to conditions: phospho-rpS6 immunofluorescence, 24 h; activity change, negative = inhibition: at 38.3 µM (top of the series).
Turning to `CC(C)(C)c1ccc(S(=O)(=O)N2CCC(c3ccncc3)CC2)cc1`, the activity change, negative = inhibition is -29.8%. Still for that read-out and setting: next, `CCc1cnc2c(c1SCC(=O)NCc1ccc(F)cc1)c(=O)n(C)c(=O)n2C`: -100%. Turning to `CC(C)S(=O)(=O)c1oc(-c2cccs2)nc1S(=O)(=O)c1ccc(F)cc1`, the Potency was 1470 nM (active).

Take `Cn1nc(-c2ccc(OCC(=O)Nc3ccccc3)cc2)c2ccccc2c1=O`: the activity change, negative = inhibition was -100%.

`CCCCN1C(=O)C(O)(CC(=O)c2ccc(C(C)(C)C)cc2)c2ccccc21` (configuration not stated): the activity change, negative = inhibition was -28.2%. The same measure, in the same setting: the result for `O=c1oc2ccccc2cc1-c1cn2cc(Cc3ccccc3F)sc2n1` reads -100%; that for `CCOC(=O)c1[nH]c2ccccc2c1NC(=O)c1ccccc1OCC`, -100%; that for `CC(=O)Nc1ccc2nc(-c3cc(C)ccc3C)[nH]c2c1`, -100%. As for `Cc1cccc(CSc2cn(CC(=O)N3CCCCCC3)c3ccccc23)c1`, the activity change, negative = inhibition was -100%.

In the case of `CCCN(c1ccccc1CC)S(=O)(=O)c1ccc2c(c1)CC(C)N2C(=O)C1CC1` (configuration not stated), the activity change, negative = inhibition is -100%.

Take `COc1cc(C(=O)n2nc(C)c(Sc3ccc(Cl)cc3)c2C)cc(OC)c1OC`: the activity change, negative = inhibition was -100%.

Take `COc1ccc(-c2ccc(CCC(=O)O)n2-c2ccccc2O)cc1`: the activity change, negative = inhibition was -7.96%. Still for that read-out and setting: next, `CCCC1=Nc2cc(C(=O)NCCOC)ccc2Sc2ccccc21`: -100%; `Cc1ccccc1S(=O)Cc1ccc(C(=O)N2CCN(c3cccc(C)c3C)CC2)o1` (configuration not stated): -28.4%.

With `COc1ccc(-c2nc(C)c(CCNC(=O)c3ccccc3Br)s2)cc1OC`, the activity change, negative = inhibition was -100%. Take `CCC1CCc2nc3sc(C(=O)Nc4ccc(C)cc4)c(N)c3cc2C1` (configuration not stated): the activity change, negative = inhibition is -100%. On to `COc1cc(Cl)c(C)cc1NC(=O)C1CCN(c2nc3ccccc3n3cccc23)CC1`, for which the activity change, negative = inhibition was -100%.

As for `Cc1ccccc1Oc1nc2ccccn2c(=O)c1/C=C(\C#N)c1nc2ccccc2[nH]1`, the activity change, negative = inhibition was -100%. `Cc1ccc(-c2cc(C(=O)N3CCN(c4ccccc4)CC3)c3ccccc3n2)cc1C`: the activity change, negative = inhibition was -100%.

`CCS(=O)(=O)c1ncc(Cl)c(C(=O)Nc2ccc(S(=O)(=O)N(C)c3ccccc3)cc2)n1`: the Potency was 1850 nM (active). In the case of `Cc1ccc(NC(=O)CSc2nc(=O)cc(N)n2CCc2ccccc2)cc1`, the activity change, negative = inhibition is -100%. For `CCNC(=O)c1c(NC(=O)c2nc(S(=O)(=O)CC)ncc2Cl)sc2c1CCCC2`, the Potency is 2070 nM (active). Take `Cc1cccc(-c2nc3c(cnn3-c3ccccc3)c(=O)n2-c2ccc(Br)cc2)c1`: the activity change, negative = inhibition is -100%. For `Cc1cc(C)c(NC(=O)c2sc3nc(C)cc(C)c3c2NC(=O)c2ccccc2)c(C)c1`, the activity change, negative = inhibition was -100%. Still for that read-out and setting: next, `COc1ccc(-c2nnc(SCC(=O)NCc3ccccc3)nc2-c2ccc(OC)c(OC)c2)cc1OC`: -100%.

Turning to `COc1cc2nc(Nc3ccc(C)c(C)c3)nc(N)c2cc1OC`, the activity change, negative = inhibition is -100%. Still for that read-out and setting: the result for `CC(C)N(C(=O)CSc1nc2ccc(Cl)cc2[nH]1)c1ccccc1` reads -100%; that for `O=C(Nc1ccccc1)N(Cc1cccc(Cl)c1)c1ccccn1`, -100%. On the same count and under the same terms, the result for `CCc1ccc(NC(=O)CSc2nccn2C2CCCC2)cc1` reads -100%; that for `CC(C)Cc1ccc(S(=O)(=O)N2CCC(c3ccncc3)CC2)cc1`, -100%. For `Cc1oc2ccc(O)c(CN3CCCC(C)C3)c2c1C(=O)Nc1ccccc1` (configuration not stated), the activity change, negative = inhibition was -29.6%. Same read-out and setting: the result for `O=C(CCCn1ccc2cc(S(=O)(=O)N3CCCC3)ccc21)NCc1ccc(Cl)cc1` reads -100%.

Consider `Cc1ccc([C@H]2Nc3ccc(S(=O)(=O)Nc4cccc(Cl)c4C)cc3[C@H]3C=CC[C@H]32)cc1`, for which the activity change, negative = inhibition was -100%. The same measure, in the same setting: the result for `COc1cccc(C2CC(=O)Nc3cc4c(cc32)OCCO4)c1OC` (configuration not stated) reads -100%.

On to `CS(=O)(=O)N(CC(=O)NCCc1ccccc1)c1cc(C(F)(F)F)ccc1Cl`, for which the activity change, negative = inhibition is -100%. The same measure, in the same setting: next, `Cc1ccc(C)c(N2CCN(CCCNC(=O)c3nnc(Cc4ccc(F)cc4Cl)o3)CC2)c1`: 1.72%. Turning to `Fc1ccc(Nc2nc3nonc3nc2Nc2cccc(C(F)(F)F)c2)cc1`, the activity change, negative = inhibition is -100%.
